Records with an inconclusive call do not appear. Calls of active or inactive are those of the source. Unless noted, the call rests on the fitted dose curve; in most records, active means well fitted curve in the direction sought with a large enough effect; inconclusive means small, poorly fitted or top-dose-only effect, or another doubt; inactive means no such curve, though single readings can be large; an effect the other way counts as inactive or inconclusive.
Assays:
[1] = Cytometric Cell-Based qHTS for Inhibitors of the mTORC1 Signaling Pathway in MEF (Tsc2-/-, p53-/-) Cells (AID 2660);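 further: Tsc2 and p53 null MEFs carrying empty vector with compound for 24 h; percent of cells above a phospho-rpS6 to PI ratio cutoff in each well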
In short: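 Percent of cells positive for normalized phospho-S6 staining is reported, with the cutoff set from rapamycin (7.5 nM) versus DMSO wells. Tsc2-/-, p53-/- MEFs received compound for 24 hrs.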

[2] = High Content Imaging Cell-Based qHTS for Inhibitors of the mTORC1 Signaling Pathway in MEF (Tsc2-/-, p53-/-) Cells (AID 2666); settings: at 38.3 µM (top of the series);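 further: percent of cells scored positive for phospho-rpS6 Ser235/236 immunostaining by imaging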
In short: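 Inhibition of rpS6 phosphorylation is measured by immunofluorescence imaging in empty-vector Tsc2-/-, p53-/- mouse embryonic fibroblasts after 24 hrs compound exposure at 37 degree Celsius. Results are reported as % positive cells per well.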

[3] = qHTS for differential inhibitors of proliferation of Plasmodium falciparum line D10 (AID 1877);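 further: parasites grown with compound for 72 h before DNA staining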
[4] = qHTS for differential inhibitors of proliferation of Plasmodium falciparum line Dd2 (AID 1882);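 further: compound exposure of 72 h on infected erythrocytes; nearly all actives have a fitted effect of over 65% in size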
Source text: NIH Molecular Libraries Probe Production Network [MLPCN]
NIH National Institute of Allergy and Infectious Diseases [NIAID]
NIH Chemical Genomics Center [NCGC]
Assay Provider: Xinzhuan Su, NIAID
Plasmodium falciparum is a virulent malarial parasite that kills 1-2 million people worldwide each year. Transmitted by mosquitoes, the sporozoite form of the parasite enters the blood stream to infect hepatocytes, where they become merozoites that infect red blood cells (erythrocytes). Within erythrocytes, merozoites begin a […] cycle of growth and division, after which the parasite is released to infect new red blood cells. Gametocytes, which form within erythrocytes as well, circulate in the bloodstream and are ingested by the mosquito, thereby completing the life cycle. […] Because mature erythrocytes lack DNA, only Plasmodium-derived DNA is detected. […]
The SYBR Green viability assay was adapted from a method described previously (Plouffe et al., 2008). […] The following morning, fluorescence intensity at 485(14) nm excitation and 535(25) nm emission wavelengths was measured on an EnVision (Perkin Elmer) plate reader. Plate reads were normalized relative to the control inhibitor (0.29 uM artemisinin) and vehicle (DMSO) wells present on each plate and then corrected by an algorithm using vehicle-only control plates at the beginning and end of the compound plate stack. […]

[5] = qHTS for differential inhibitors of proliferation of Plasmodium falciparum line W2 (AID 1883);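 further: parasites grown with compound for 72 h before lysis and staining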
[6] = qHTS for differential inhibitors of proliferation of Plasmodium falciparum line HB3 (AID 1886);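 further: parasites grown with compound for 72 h before SYBR Green readout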
[7] = target: Ferritin light chain (Equus caballus) (UniProt P02791); assay: qHTS Validation Assay for Identification of Novel General Anesthetics (AID 2323)
In short: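 Normalized fluorescence response, scaled between free 1-AMA and 1-AMA/apoferritin complex, fitted to a four-parameter Hill equation for concentration-effect values. Binding mix: 10 uM horse-spleen apoferritin, 50% saturated 1-AMA in PBS; read 380/535 nm after 10 min.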

[8] = target: ATP-dependent DNA helicase Q1 (Homo sapiens) (UniProt P46063); assay: qHTS Validation Assay for Inhibitors of RecQ-Like Dna Helicase 1 (RECQ1) (AID 2353)
In short: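 RECQ1T1 50 nM; forked duplex (20 bp + 30-nt ss tails) 200 nM, ATP 2 mM final; pH 8.0, 2 mM MgCl2, 2.5 ug/ml poly(dI-dC); 15 min compound preincubation; discontinuous kinetic read over 2 h at RT.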

[9] = target: RecQ-like DNA helicase BLM (Homo sapiens) (UniProt P54132); assay: qHTS Validation Assay for Inhibitors of Bloom's syndrome helicase (BLM) (AID 2364)
In short: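 BLM 50 nM in 25 mM Tris-HCl pH 8.0, 5 mM NaCl, 2 mM MgCl2, 1 mM DTT, 0.01% Tween-20, 2.5 ug/ml poly(dI-dC); 15 min cpd preinc, RT. Start: 200 nM forked DNA + 2 mM ATP (final). TAMRA read, 2 reads 2 h apart.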

[10] = qHTS Assay for Identification of Small Molecule Inducers of Hypoxia Response (AID 2120; active means well fitted curve in the direction sought with a large enough effect in the signal ratio, with a control signal flat, not every such curve was filed as active; the % refers to the signal ratio)
In short: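 Read-out: CCF4 FRET emission ratio 460nm/530nm (excitation 405nm), converted to %Activity, with AC50 fitted across a compound titration. ME-180 cells carried an HRE-driven beta-lactamase reporter; compound exposure 17 h, 37 degrees C.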

ATP-dependent DNA helicase Q1 (Homo sapiens), sequence (P46063 whole entry, looked up): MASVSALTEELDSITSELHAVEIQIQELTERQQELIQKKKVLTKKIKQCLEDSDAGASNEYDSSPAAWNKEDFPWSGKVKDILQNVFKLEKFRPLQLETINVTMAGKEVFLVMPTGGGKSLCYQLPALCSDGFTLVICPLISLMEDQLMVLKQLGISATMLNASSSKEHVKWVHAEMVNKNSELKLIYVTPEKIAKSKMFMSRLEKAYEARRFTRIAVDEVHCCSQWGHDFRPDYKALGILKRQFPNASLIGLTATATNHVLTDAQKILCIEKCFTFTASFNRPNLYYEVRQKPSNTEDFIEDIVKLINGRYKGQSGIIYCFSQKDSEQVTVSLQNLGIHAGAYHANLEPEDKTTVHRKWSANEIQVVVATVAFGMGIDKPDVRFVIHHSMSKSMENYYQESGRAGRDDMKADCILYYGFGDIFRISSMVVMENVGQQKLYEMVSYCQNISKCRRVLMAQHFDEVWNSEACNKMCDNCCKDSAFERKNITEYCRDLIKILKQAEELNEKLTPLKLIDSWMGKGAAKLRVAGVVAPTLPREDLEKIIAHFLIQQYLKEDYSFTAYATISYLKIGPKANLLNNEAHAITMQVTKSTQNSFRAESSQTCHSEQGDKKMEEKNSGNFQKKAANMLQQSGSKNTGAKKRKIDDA
RecQ-like DNA helicase BLM (Homo sapiens), sequence (P54132 whole entry, looked up): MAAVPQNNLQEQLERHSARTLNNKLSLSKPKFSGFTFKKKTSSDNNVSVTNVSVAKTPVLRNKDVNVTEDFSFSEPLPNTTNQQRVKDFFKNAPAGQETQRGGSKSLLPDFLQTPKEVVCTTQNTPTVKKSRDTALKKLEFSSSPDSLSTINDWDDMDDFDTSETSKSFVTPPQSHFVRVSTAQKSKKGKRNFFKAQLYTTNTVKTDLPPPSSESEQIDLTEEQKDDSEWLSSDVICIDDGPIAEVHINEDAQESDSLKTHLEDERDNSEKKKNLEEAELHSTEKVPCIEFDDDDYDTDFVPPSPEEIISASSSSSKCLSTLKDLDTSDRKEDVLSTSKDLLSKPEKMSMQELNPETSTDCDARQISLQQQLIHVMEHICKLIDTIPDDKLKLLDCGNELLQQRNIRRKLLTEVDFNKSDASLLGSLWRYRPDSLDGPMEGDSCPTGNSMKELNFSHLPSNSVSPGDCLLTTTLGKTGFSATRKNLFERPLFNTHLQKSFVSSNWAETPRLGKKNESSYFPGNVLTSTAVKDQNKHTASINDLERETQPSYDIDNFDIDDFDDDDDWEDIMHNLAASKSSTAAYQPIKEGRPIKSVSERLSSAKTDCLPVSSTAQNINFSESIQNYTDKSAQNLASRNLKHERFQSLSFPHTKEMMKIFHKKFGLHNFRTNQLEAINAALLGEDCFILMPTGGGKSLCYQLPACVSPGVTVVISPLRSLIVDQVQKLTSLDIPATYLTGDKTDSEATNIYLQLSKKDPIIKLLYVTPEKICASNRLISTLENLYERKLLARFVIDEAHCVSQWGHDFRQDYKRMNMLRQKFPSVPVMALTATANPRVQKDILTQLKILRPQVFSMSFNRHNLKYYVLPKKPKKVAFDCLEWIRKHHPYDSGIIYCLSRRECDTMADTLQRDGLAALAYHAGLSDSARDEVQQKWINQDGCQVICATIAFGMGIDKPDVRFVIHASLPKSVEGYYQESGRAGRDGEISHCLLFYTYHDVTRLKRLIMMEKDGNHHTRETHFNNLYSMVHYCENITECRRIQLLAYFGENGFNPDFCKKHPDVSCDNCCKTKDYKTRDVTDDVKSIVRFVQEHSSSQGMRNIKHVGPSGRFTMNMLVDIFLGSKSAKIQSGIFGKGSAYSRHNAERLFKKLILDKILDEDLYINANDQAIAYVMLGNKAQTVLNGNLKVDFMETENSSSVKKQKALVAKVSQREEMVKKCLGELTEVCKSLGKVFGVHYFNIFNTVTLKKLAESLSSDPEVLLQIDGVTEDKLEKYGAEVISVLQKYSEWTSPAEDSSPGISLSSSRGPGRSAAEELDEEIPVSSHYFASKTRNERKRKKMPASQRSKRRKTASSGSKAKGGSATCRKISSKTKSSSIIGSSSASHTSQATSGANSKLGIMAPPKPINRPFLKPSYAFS
Ferritin light chain (Equus caballus), sequence (P02791 2-175 limits assumed): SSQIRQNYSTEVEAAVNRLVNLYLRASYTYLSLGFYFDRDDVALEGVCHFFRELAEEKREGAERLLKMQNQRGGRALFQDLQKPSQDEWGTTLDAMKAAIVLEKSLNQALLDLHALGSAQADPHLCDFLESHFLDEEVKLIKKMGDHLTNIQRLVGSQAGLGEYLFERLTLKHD

With `O=c1[nH]c(=O)n([C@H]2C[C@@H](O)[C@@H](CO)O2)cc1C=CBr` the outcome [1] was “inactive” and the outcome [2] was “inactive”.
In the case of `N=c1ccn2c(n1)O[C@H]1[C@@H](O)[C@@H](CO)O[C@H]12`, the outcome [3] is reported as “inactive”, the outcome [4] is reported as “inactive” and the outcome [5] is reported as “inactive”. The outcome [6] was “inactive”, the outcome [7] was “inactive” and the outcome [8] was “inactive”. For the same compound, the outcome [9] was “inactive”.
For `Cc1cc(O)c2c(c1)C(=O)c1cccc(O)c1C2=O`, the outcome [10] was “inactive”.
For `COc1ccc2cc([S+]([O-])Cc3ncc(C)c(OC)c3C)nc2c1`, the outcome [1] was “inactive” and the outcome [2] was “inactive”.
With `CN[C@H](CC(C)C)C(=O)N[C@H]1C(=O)N[C@@H](CC(N)=O)C(=O)N[C@@H]2C(=O)N[C@H]3C(=O)N[C@H](C(=O)N[C@H](C(=O)O)c4cc(O)cc(O)c4-c4cc3ccc4O)[C@H](O)c3ccc(c(Cl)c3)Oc3cc2cc(c3O[C@@H]2O[C@H](CO)[C@@H](O)[C@H](O)[C@@H]2O[C@H]2C[C@](C)(N)[C@H](O)[C@H](C)O2)Oc2ccc(cc2Cl)[C@H]1O` the outcome [1] was “inactive” and the outcome [2] was “inactive”.

Reference: PubChem BioAssay (NCATS)
